Whole data set: some 39,000 sequences, median “fluorescence intensity (a.u.)” near 4,300, cut for the highest 2% near 39,000. This excerpt belongs to a sample that is enriched for the highest values.
Each sequence was assayed against T1, OsSMF1 (Oryza sativa, UniProt Q6ZLB0 1-436) (assay: protein-binding microarray (RPBM); PBS, 2% BSA, 51.3 ng/ul salmon testes DNA, 50 uM zinc acetate, 200 nM TF, 25 C, 1 h; high values mean tight binding). Conditions: protein: recombinant; tags: N-terminal polyhistidine and DsRed monomer fusion (pET32a); chain copies: 2; label: CyDye5-dUTP incorporated in the synthesized complementary strand; 3' TTTTT single-stranded linker to array surface; dsDNA, one strand shown.
T1 sequence: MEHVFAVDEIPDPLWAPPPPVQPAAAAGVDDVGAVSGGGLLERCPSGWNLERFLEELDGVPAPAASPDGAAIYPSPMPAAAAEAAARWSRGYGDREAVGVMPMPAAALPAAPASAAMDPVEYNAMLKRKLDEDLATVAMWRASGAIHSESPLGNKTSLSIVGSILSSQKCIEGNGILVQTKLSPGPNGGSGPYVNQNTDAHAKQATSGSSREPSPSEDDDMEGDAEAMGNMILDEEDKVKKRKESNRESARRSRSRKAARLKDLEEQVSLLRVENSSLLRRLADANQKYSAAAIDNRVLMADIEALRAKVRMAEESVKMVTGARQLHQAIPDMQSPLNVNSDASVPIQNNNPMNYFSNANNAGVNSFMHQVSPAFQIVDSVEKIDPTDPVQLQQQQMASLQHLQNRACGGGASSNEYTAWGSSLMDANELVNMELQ
Method in brief: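 Transcription factors were made in E. coli BL21-CodonPlus as N-terminal fusions to a polyhistidine tag and DsRed, then purified on Ni–NTA. After primer extension with Cy5-dUTP and blocking with 2% BSA, a custom Agilent array was exposed for 1 h at 25 °C to 200 nM protein in PBS, 2% BSA, salmon testes DNA and 50 µM zinc acetate. Washed arrays were scanned on an Axon 4000B, and the binding signal is per-feature fluorescence intensity in arbitrary units.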

| Sequence | binding signal |
| --- | --- |
| CATGGCCACGTCCGCCACCTTGCGGATGCCGGAGGGTAAGCGGAGTCACCTAGTGCAG | 41400 fluorescence intensity (a.u.) |
| CAATCCAACCGTCGTCGCGCCGCACACCGGCCACCCACCCCGGAGTCACCTAGTGCAG | 20700 fluorescence intensity (a.u.) |
| ACCATCCGAGCTGTCAAGATCCGACGTGGGTTGTGAAGGCCGGAGTCACCTAGTGCAG | 8700 fluorescence intensity (a.u.) |
| TGAATCCACAGCCACGCCACGCGGCCCATGCCTACGCCTCCGGAGTCACCTAGTGCAG | 4000 fluorescence intensity (a.u.) |
| CGATGAGCACCGCAGCGATTGACATATTGCAATATCGTTCCGGAGTCACCTAGTGCAG | 3550 fluorescence intensity (a.u.) |
| CGTAGGCTCGTCGCGGCCACGTACGCCATCCCGAGCTCGGCGGAGTCACCTAGTGCAG | 6280 fluorescence intensity (a.u.) |
| TTTATTATTAGTTTACGTTTAATACTTCTAATTAGTATAACGGAGTCACCTAGTGCAG | 3240 fluorescence intensity (a.u.) |
| CGTCCGTGCGAATGATTGCATCTGCGCGAGCGACGCCGTTCGGAGTCACCTAGTGCAG | 3430 fluorescence intensity (a.u.) |
| CTCATTTGAACACATGTACACTACTAATCCTCGTTCTGGACGGAGTCACCTAGTGCAG | 39200 fluorescence intensity (a.u.) |
| CCATCCCATGGTGGGCCGGTTAGTTCTGTTCCTGGGCCATCGGAGTCACCTAGTGCAG | 64400 fluorescence intensity (a.u.) |
| CCATCACCTCGTCGTCCCCGTCACCGCGCCTCTCCCGCTGCGGAGTCACCTAGTGCAG | 3780 fluorescence intensity (a.u.) |
| CCAACGTCGTACATCCCTCCACGTCATCGATCCGCGCCGCCGGAGTCACCTAGTGCAG | 35200 fluorescence intensity (a.u.) |
| GAGTCCGGCGTGATGCCGTGATGACGCCGCAACGCGGCATCGGAGTCACCTAGTGCAG | 9060 fluorescence intensity (a.u.) |
| CAATTCCGACGAAATCCGGTCGGATTTCACGAAATTTCGACGGAGTCACCTAGTGCAG | 20600 fluorescence intensity (a.u.) |
| TGCAAATTTTCAAAATCGACTACCAGTAGATGTTTACTCCCGGAGTCACCTAGTGCAG | 14000 fluorescence intensity (a.u.) |
| CAGAAGGATATATGTTTTATAATTTATTCAAATACTAGATCGGAGTCACCTAGTGCAG | 41400 fluorescence intensity (a.u.) |
| TATAGTTGTGTACTAGTGTCACTCACGCCACCCGTCTCATCGGAGTCACCTAGTGCAG | 3670 fluorescence intensity (a.u.) |
| TCGATCTGCACATGTGCACGCGCATGTGTCGTCGGCTTAGCGGAGTCACCTAGTGCAG | 3230 fluorescence intensity (a.u.) |
| TTTGCATTGACTTGATATAGTATGTCACCATCACACTATCCGGAGTCACCTAGTGCAG | 5460 fluorescence intensity (a.u.) |
| GACTTAACTTTAGTCCCTGTATTTAGACACTAATTTAGAGCGGAGTCACCTAGTGCAG | 65500 fluorescence intensity (a.u.) |
| TTAGGACCATAATATCTAATGTTACATGCCACGTACCAAACGGAGTCACCTAGTGCAG | 7280 fluorescence intensity (a.u.) |

| Sequence | binding signal |
| --- | --- |
| CTGCGCCATCCACGCCAAGCGCGTCACCATCATGCCCAAGCGGAGTCACCTAGTGCAG | 6140 fluorescence intensity (a.u.) |
| AGTGCCACTTAAGCGCCACATCAACGCCACATGGAAAGAACGGAGTCACCTAGTGCAG | 4210 fluorescence intensity (a.u.) |
| GATTGGTAGTATTTAGTTGTGTATAATGTATTATTAGGTTCGGAGTCACCTAGTGCAG | 3720 fluorescence intensity (a.u.) |
| CGATTTACTTCAAATTTTAGAGGATCAGATCCGACGAAATCGGAGTCACCTAGTGCAG | 42900 fluorescence intensity (a.u.) |
| GTCCTCATCCTAGGTAAAATAACCACGTCATCTCACAGGTCGGAGTCACCTAGTGCAG | 20700 fluorescence intensity (a.u.) |
| ATGGACTGTTTTGTCAACTAAGTAATGCATGACACGTGGACGGAGTCACCTAGTGCAG | 14500 fluorescence intensity (a.u.) |
| GATCGTACATGTTCACATAAACACCCACGACACTACCCTACGGAGTCACCTAGTGCAG | 18400 fluorescence intensity (a.u.) |
| GCAGATCTTGACTATCTCCACGGGATATATACACGGCGGCCGGAGTCACCTAGTGCAG | 22300 fluorescence intensity (a.u.) |
| TTACAGGTGTTGTCATTTTATGTGACCGGTCAGACCGGGCCGGAGTCACCTAGTGCAG | 4510 fluorescence intensity (a.u.) |
| TGCGCCGCCGCCGCCGCCGCCGCTGCGGCGTGCATCCGCCCGGAGTCACCTAGTGCAG | 37400 fluorescence intensity (a.u.) |
| TGTGTGCGTGTGTTGTGACTTATGATGTGTTTCTTAAGAACGGAGTCACCTAGTGCAG | 4170 fluorescence intensity (a.u.) |
| TTAGACACGTAGGTGCCATGTCAGCCAAAACCACCGAGGGCGGAGTCACCTAGTGCAG | 17100 fluorescence intensity (a.u.) |
| CTGCCTCCTGTTCGCGCTCCACGCCACCACTGCCGACGAGCGGAGTCACCTAGTGCAG | 4300 fluorescence intensity (a.u.) |
| ACGGAGAAGTCCCGAGACCGGCGCCGCCAGGACCGCCACCCGGAGTCACCTAGTGCAG | 44400 fluorescence intensity (a.u.) |
| ACCAACCAACCAACCAACCAACCAAGCCTCCCAACTCCATCGGAGTCACCTAGTGCAG | 3810 fluorescence intensity (a.u.) |
| TTAAGGACGATTTTGTAATTCAGCTGACAAGACGAGGGATCGGAGTCACCTAGTGCAG | 4300 fluorescence intensity (a.u.) |
| TTACAAACAACGCCTTGCATGATTGCATCATCGCCCTAAACGGAGTCACCTAGTGCAG | 4300 fluorescence intensity (a.u.) |
| TTTTCCGGATCGAATTGCCACGTAAGCGCCACGTCAATGACGGAGTCACCTAGTGCAG | 48300 fluorescence intensity (a.u.) |
| GCAAGAGATCCGAGAAGAGCAACATAACCCACAGGCCGCTCGGAGTCACCTAGTGCAG | 3720 fluorescence intensity (a.u.) |
| CTCCCTAGTCCACAAAACCTAGTGACGCGGCGAAACCCAACGGAGTCACCTAGTGCAG | 5660 fluorescence intensity (a.u.) |
| CTCCTTGTCCACGTGGCGGCCTCCGATTCGCTGCCACCTCCGGAGTCACCTAGTGCAG | 23900 fluorescence intensity (a.u.) |
